About 210 (10%) of roughly 2,100 compounds were called active. Roughly 53% stayed inconclusive and do not appear here. The call rests on the fitted dose curve; in most records, active means well fitted inhibition curve with a large enough effect; inconclusive means small, poorly fitted or top-dose-only effect, or effect the other way; inactive means no such curve, though single readings can be large or run the other way. The list shows a part of the results.
assay: IN Cell qHTS Assay for Inhibitors of the mTORC1 Signaling Pathway in MEF (Tsc2-/-, p53-/-) Cells: Sytravon; conditions: phospho-rpS6 immunofluorescence, 24 h; series mostly up to 38.3 µM; activity, negative = inhibition: at the top concentration; further: nearly all actives have a fitted effect of over 60% in size;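 on activity, negative = inhibition: plate controls were DMSO wells for no effect and 7.5 nM rapamycin full pathway inhibition for full effect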
Summary of the method: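 Tsc2-/-, p53-/- MEFs (empty-vector) treated with compound 24 h at 37 degree Celsius, then fixed and stained for phospho-rpS6 Ser235/236 (Alexa-488) plus Hoechst. Reported as % positive cells, thresholds set against 7.5 nM rapamycin and DMSO wells.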
Potency means the concentration at half of the fitted maximal effect.

activity, negative = inhibition, inactive:
COc1ccc(C2C(=O)N(C3CCCCCC3)CC(=O)N2CCc2ccccc2)cc1 (stereo not given) 6.25%
O=c1oc2ccccc2cc1-c1cn2cc(Cc3ccccc3F)sc2n1 17.9%
Nc1c(C(=O)Nc2ccccc2F)sc2nc3c(cc12)CCCCCC3 -18.6%
COc1ccc(NC(=O)C2CCCN(S(=O)(=O)c3cccc4nonc34)C2)cc1Cl (stereo not given) 20.3%
Cc1ccc(NC(=O)c2c(C)oc3ccc(O)c(CN4CCCCC4)c23)c(C)c1 -4.63%
O=C(NCCc1csc(-c2cccnc2)n1)c1cccc(C(F)(F)F)c1 -29.2%
O=C(Nc1cccc(C(=O)N2CCN(c3ccc(Cl)cc3)CC2)c1)c1nsc2ccccc12 -20.5%
Cc1ccc(-c2nc(-c3cccs3)c(-c3cccs3)[nH]2)cc1 -4.58%
CCCCN(CC)CCCNC(=O)c1ccc2c(c1)N(Cc1ccc(C)cc1)C(=O)c1ccccc1S2 6.25%
COc1ccc(-n2cc(C(=O)N(CCN(C)C)Cc3ccccc3)c3ccccc3c2=O)cc1 -28.9%
Cc1ccccc1OCc1ccc(-c2nc(C#N)c(N3CCN(C)CC3)o2)o1 -14.4%
CC(C)C(=O)OC1=CN(Cc2ccccc2)S(=O)(=O)c2ccccc21 1.95%
NS(=O)(=O)c1ccc(CCNC(=O)C2COc3ccccc3C2)cc1 (stereo not given) 0.324%
CCOc1ccc(N2C(=O)c3[nH]nc(-c4ccc(OC)cc4)c3C2c2cccs2)cc1 (stereo not given) -0.625%
CC(C)Oc1cccc(C2CC(=O)Nc3cc4c(cc32)OCO4)c1 (stereo not given) -57.2%
O=C(NCc1ccc(Cl)cc1Cl)c1cccc(N2CCCS2(=O)=O)c1 19%
Cc1ccc(-c2nc3ccc(Cl)cn3c2Nc2ccccc2C)s1 6.27%
COc1cc(OC)cc(C(=O)Nc2cc3nn(-c4ccccc4)nc3cc2Cl)c1 -26.8%
Cc1nnc(SCC(=O)NCc2ccccc2F)c2nn(-c3ccc(Cl)cc3)c(C)c12 0%
COc1cccc(-c2nc3c(c(SCC(=O)Nc4cccc(C)c4C)n2)Cc2c(CO)cnc(C)c2O3)c1 -0.395%
O=c1c(-c2cc(-c3ccc(F)cc3)nc3c2COc2ccc(Cl)cc2-3)coc2ccc(F)cc12 19.8%
CCOc1ccc(NC(=O)Cn2ccn(-c3ccc(F)c(F)c3)c(=O)c2=O)cc1 -26.3%
O=C(Cn1cc(SCc2ccccc2)c2ccccc21)N1CCCCC1 -24.4%
Cc1cc(=O)n2nc(N3CCC(C(=O)NCc4ccc(Cl)cc4)CC3)sc2n1 -2.82%
CC(C)OCCCNC(=O)CCCN1C(=O)CCn2nc(-c3cccn3C)cc21 -0.543%
Cc1ccc(N=C2NC(=O)CC(C(=O)Nc3cc(C(F)(F)F)ccc3Cl)S2)cc1 (stereo not given) -37.5%
Cc1ccccc1Oc1nc2ccccn2c(=O)c1/C=C(\C#N)c1nc2ccccc2[nH]1 10.8%
CC(C)c1ccc(NC(=O)c2ccc3c(c2)CCCN3S(C)(=O)=O)cc1 -64.6%
CCCN1C(=O)C(Cc2nc3ccccc3c(=O)n2CC)c2ccccc21 (stereo not given) -18.6%
CCCCNC(=O)CSc1nc2n[nH]c(C)c2c(=N)n1-c1cccc(Cl)c1C 0%
O=C(Nc1cc(Cl)cc(Cl)c1)c1ccc(F)c(S(=O)(=O)N2CCCCCC2)c1 6.25%
Cc1ccc(NC(=O)Cc2coc3ccc(C(C)C)cc23)cc1Cl -9.6%
CCOc1cc(CNCCSc2nnnn2-c2ccccc2)ccc1OC -2.4%
Cc1ccc(S(=O)(=O)Cc2ccc(C(=O)N3CCN(c4cccc(C)c4C)CC3)o2)cc1 0%
CC(=O)c1ccc(N2CCN(C(=O)C3CCCN(S(=O)(=O)c4ccc(Br)s4)C3)CC2)cc1 (stereo not given) -47.1%
O=C(Nc1ccc(F)cc1)Nc1nnc(SCC(=O)N2CCCCC2)s1 -0.292%
COc1cccc(C(=O)Nc2ccccc2-c2nnc(-c3cccc(OC)c3)o2)c1 -24.5%
Cc1cc(C)c(NC(=O)Cn2cc(S(=O)(=O)Cc3ccccc3F)c3ccccc32)c(C)c1 -29.4%
CCc1ccc(Sc2cc(C(=O)NCCCN3CCC(C)CC3)c3ccccc3n2)cc1 6.25%
COc1ccccc1N1CCN(C(=O)CSc2nc3ccccc3nc2Cc2ccc(C)cc2)CC1 5.26%
CSc1cccc(NC(=O)Cn2cnc(S(=O)(=O)N3CCCC3)c2)c1 0.892%
O=C(C1CCC(CNS(=O)(=O)c2ccc(Br)s2)CC1)N1CCN(c2ccccc2)CC1 (stereo not given) 3.43%
CC(C)(C)c1ccc(S(=O)(=O)NCc2ccc3c(c2)CCN3C(=O)c2ccccc2)cc1 2.27%
Cc1noc(/C=C/N(C)C)c1S(=O)(=O)N1CCCC(C(=O)Nc2ccc(F)cc2F)C1 (stereo not given) 10.5%
O=C1CC(c2c(F)cccc2Cl)c2c(ccc3ccccc23)N1 (stereo not given) 2%
CC(C)c1ccc(NC(=O)c2cc(S(=O)(=O)NCCc3ccccc3)ccc2F)cc1 6.25%
CC1CCCCN1S(=O)(=O)c1cc2c(=O)nc3ccccn3c2cc1Cl (stereo not given) 1.56%
O=C(Nc1ccc(Cl)cc1)c1cc(S(=O)(=O)N2CCCc3ccccc32)ccc1F 6.25%
Cc1cc(C)cc(NC(c2cccc(Cl)c2)c2nnc(-c3ccccc3)o2)c1 (stereo not given) 20.8%
COc1ccc(CNc2oc(/C=C/c3cccc(OC)c3)nc2C#N)cc1 -16.9%
Cc1ccccc1Cn1cc(NC(=O)c2cc(-c3ccc(Cl)cc3)on2)cn1 -3.51%
CSc1ccc(CCNS(=O)(=O)c2cc(-c3cc(C)no3)ccc2C)cc1 1.3%
CCCN1Cc2cccc(C(=O)Nc3ccc(OC)cc3OC)c2C1=O 13.5%
CCc1ccc(Sc2cc(C(=O)NCCCN3CCCC(C)C3)c3ccccc3n2)cc1 (stereo not given) 6.25%
Cc1nc(-c2ccc(F)cc2)sc1CCNC(=O)C(=O)Nc1ccc2c(c1)OCCO2 0.21%
CCOc1cccc(NC(=O)C2CC(=O)N(CC)C(=Nc3ccc(F)cc3)S2)c1 (stereo not given) -11.8%
CC1CCn2c(nc3cc(C(=O)NCc4ccccc4)ccc32)C1 (stereo not given) 4.17%
Cc1ccc(CSc2oc(-c3ccco3)nc2S(=O)(=O)c2ccc(Cl)cc2)cc1 9.59%
Oc1c(C(Nc2ccccn2)c2ccccc2F)ccc2cccnc12 (stereo not given) -19.3%
COc1ccccc1C(=O)Nc1cccc(OCc2cc(=O)n3ccccc3n2)c1 -16.7%
Cc1ccc(C2c3c(-c4cc(C)ccc4O)n[nH]c3C(=O)N2Cc2ccco2)cc1 (stereo not given) -28.4%
COc1ccc(Cn2c(C(=O)O)c(CNCC(C)c3ccccc3)c3ccc(OC)cc32)cc1 (stereo not given) -8.03%
CCOc1cc(C2c3c(-c4ccc(Br)cc4)n[nH]c3C(=O)N2c2ccc(Cl)cc2)ccc1O (stereo not given) -96.1%
CC(C)c1ccc(NC(=O)C2Cc3ccccc3N2C(=O)c2ccccc2)cc1 (stereo not given) -4.76%
O=C(Nc1ccc(F)c(F)c1)c1cc(S(=O)(=O)N2CCc3ccccc32)ccc1F 6.25%
O=C(CCCCn1c(=O)[nH]c2ccsc2c1=O)N1CCN(c2cccc(Cl)c2)CC1 13.4%
Cc1ccc(NC(=O)C(Cc2c[nH]c3ccccc23)NC(=O)OC(C)(C)C)c(C)c1 (stereo not given) 30.2%
Fc1ccc(C2=NC(c3cccc(C(F)(F)F)c3)=Nc3ccccc3N2)cc1 0%
CC1CCc2nc3ncn(CC(=O)Nc4cccc(C#N)c4)c(=O)c3cc2C1 (stereo not given) 1.3%
CCCCN(C)CC(O)Cn1cc(/C=C/C(=O)c2ccc(Br)cc2)c2ccccc21 (stereo not given) -16.9%
COc1ccc(Cn2c(C(=O)O)c(CNCCc3cccs3)c3ccc(OC)cc32)cc1 -23.6%
Cc1cccc(NC(=O)c2ccc(F)c(S(=O)(=O)NCc3ccc4c(c3)OCO4)c2)c1 6.25%
Cc1ccc(-c2noc(-c3ccccc3NC(=O)C3CC(=O)N(c4cccc(C)c4)C3)n2)cc1 (stereo not given) 3.66%
CCOC(=O)c1c(NC(=O)c2ccc(S(=O)(=O)N3CCCC(C)C3)cc2)sc2c1CCN(C(C)C)C2 (stereo not given) 6.25%
CCOC(=O)c1cnc2c(Cl)cc(Cl)cc2c1Nc1cc(C(=O)O)ccc1C -7.51%

Potency, active:
CCOC(=O)c1c(C)[nH]c(CCC(=O)NCCCN2CCN(c3cc(Cl)ccc3C)CC2)c1C 14.7 µM
CCS(=O)(=O)c1ncc(Cl)c(C(=O)NCc2ccc(OC)cc2)n1 3.29 µM
Cc1oc2ccc(O)c(CN3CCC(C)CC3)c2c1C(=O)Nc1ccccc1 5.21 µM
CCCN1CCN(CCCNC(=O)c2ccc3c(c2)sc2nc(-c4ccc(OCC)cc4)cn23)CC1 1.85 µM
COc1ccc(/C=C/C(=O)Nc2ccc3nc4c(c(Nc5ccccc5OC)c3c2)CCCC4)cc1 2.07 µM
Cc1ccc(C)c(CN2C(=O)c3ccccc3S(=O)(=O)c3ccc(C(=O)NCCCN4CCCC(C)C4)cc32)c1 (stereo not given) 5.21 µM
CCCCN(CCCNC(=O)c1cc(Nc2ccc(OC)c(OC)c2)nc2ccccc12)Cc1ccccc1 2.33 µM
CCOC(=O)c1c(NC(=O)c2nc(S(C)(=O)=O)ncc2Cl)sc(C(C)=O)c1C 5.85 µM
COC(=O)C1=C(C)N(C(C)C)C(=O)C1(NC(=O)c1ccc(C(C)(C)C)cc1)C(F)(F)F (stereo not given) 20.7 µM
Cc1ccc(CN2C(=O)c3ccccc3Sc3ccc(C(=O)NCCCN4CCOCC4)cc32)cc1 16.5 µM
CCCCN(C)CCCNC(=O)C1CCN(c2nc3ccc(CC)cc3s2)CC1 5.21 µM
COc1ccc(NC(=O)Cn2c(=O)n(Cc3ccco3)c(=O)c3cc(OC)c(OC)cc32)cc1 14.7 µM
CC(=O)c1ccc(C(=O)N(CCCN(C)C)c2nc3c(C)c(C)ccc3s2)cc1 14.7 µM
COc1ccc(CCNC(=O)C(C)n2nc(C)c3sc4ccccc4c3c2=O)c(OC)c1 (stereo not given) 4.65 µM
Cc1cc(C)c(NS(=O)(=O)c2ccc(-c3cnc(C4CC4)o3)cc2)c(C)c1 11.7 µM
CC1C(=O)N2CCCc3cc(S(=O)(=O)Nc4ccc(Br)cc4F)cc1c32 (stereo not given) 14.7 µM
Cc1cccc(CN2CCC(CNc3ncnc4onc(-c5ccc(Cl)cc5)c34)CC2)c1 7.36 µM
CCOc1ccc(C2CC(=O)c3c([nH]c(C(=O)OCc4ccccc4)c3C)C2)cc1 (stereo not given) 16.5 µM
Cc1ccc(-c2nnc(Nc3cccc(Cl)c3)c3ccccc23)cc1S(=O)(=O)N1CCN(C)CC1 9.27 µM
CC(C)(C)C1CCc2c(sc(NC(=O)c3cccc(Cl)c3)c2C(N)=O)C1 (stereo not given) 7.36 µM

From PubChem BioAssay AID504465 (National Center for Advancing Translational Sciences (NCATS), 2011)
